Screening results as filed in PubChem.
B2AR arrestin: recruits beta-arrestin to the human beta2-adrenergic receptor; AID 492947; Potency, µM (titrated, usually from 46.1 µM), most hits filed as activators; 330,000 tested, 0.02% active; P07550; beta-arrestin recruitment to beta2AR, cell-based reporter; further: nearly all actives have a fitted effect of over 65% in size
D3 antag: antagonists of human D3 dopamine receptor; max response, negative = inhibition, %; D3R cells, DiscoveRx beta-arrestin luminescence, antagonist mode; stronger effect = lower value; AID 652054; 360,000 tested, 2.5% active; P35462; in the data active means max response below about -50%; inconclusive means no clear call, values can overlap the other calls
Target sequence (P35462 whole entry, looked up): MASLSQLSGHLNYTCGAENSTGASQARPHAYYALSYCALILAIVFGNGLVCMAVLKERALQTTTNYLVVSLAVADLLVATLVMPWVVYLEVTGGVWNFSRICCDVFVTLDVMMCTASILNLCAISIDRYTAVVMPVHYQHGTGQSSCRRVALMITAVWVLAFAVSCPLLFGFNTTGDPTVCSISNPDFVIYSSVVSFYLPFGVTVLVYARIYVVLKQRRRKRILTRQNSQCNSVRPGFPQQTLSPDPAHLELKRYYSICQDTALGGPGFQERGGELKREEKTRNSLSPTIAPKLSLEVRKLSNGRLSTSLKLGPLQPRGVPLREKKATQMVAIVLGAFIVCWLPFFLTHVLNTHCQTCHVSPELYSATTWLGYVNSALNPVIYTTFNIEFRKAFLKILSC
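Cells plated overnight at 1500 cells/well, then exposed to library compounds with dopamine controls for 90 minutes at 37 degrees C. DiscoveRx reagent added for 30–60 minutes at room temperature; luminescence read, quantitative HTS format.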
D3 ag: activates the human D3 dopamine receptor; 410,000 tested, 0.58% active; max activation, %; AID 652048; D3R DiscoveRx beta-arrestin cells, luminescence, 90 min; in the data active means max activation above about 30%
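Agonist mode: compounds and dopamine controls were applied to plated cells for 90 min at 37 degrees C after an overnight attachment at 1500 cells/well. Luminescent read-out followed 30 - 60 minutes at room temperature with DiscoveRx detection reagent.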
IDH1 R132H inh: blocks human mutant IDH1 R132H enzyme; 390,000 tested, 0.093% active; IDH1-R132H enzyme, NADPH consumption, diaphorase/resazurin fluorescence; Potency, µM (titrated, usually from 76.6 µM), most hits filed as inhibitors; O75874; further: nearly all actives have a fitted effect of over 65% in size
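IDH1-R132H (0.5 ug/mL dispensed) in pH 7.5 Tris buffer was preincubated 30 min with compound, then given a substrate mix of 0.016 mM NADPH and 2 mM alpha-KG for 80 min at room temperature; remaining NADPH was read by diaphorase/resazurin fluorescence.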
a7 integrin act: integrin-mediated muscular dystrophy alleviation activation. AID 624291. alpha7betagal myoblasts, beta-gal FDG fluorescence, 48 h. 350,000 tested, 0.064% active. Potency, µM (top dose mostly 38.3 µM), most hits filed as activators; further: nearly all actives have a fitted effect of over 60% in size
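alpha7betagal+/- myoblasts (passage 13, 250/well) treated 48 h at 37C with compounds at 1:260 dilution of DMSO stock. Lysed, then beta-galactosidase activity read as FDG fluorescence (ex 480/em 540) after 30 min, with pre-read for autofluorescence.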
Of the large screens only hits and unclear results are named; the others gave an inactive call; ! = not active in a repeat. Shown are actives, neighbours in structure and some others; about 2.9% of the full set was active somewhere. Unless noted, the call rests on the fitted dose curve; in most records, active means well fitted curve in the direction sought with a large enough effect; inconclusive means small, poorly fitted or top-dose-only effect, or another doubt; inactive means no such curve, though single readings can be large; an effect the other way counts as inactive or inconclusive.

CN1CCN(C2=C(Cl)C(=O)c3ccccc3C2=O)CC1	D3 antag inconclusive (no result: B2AR arrestin)
COC(=O)c1sccc1NC(=O)c1c(C)noc1C	none
COP(=O)(OC)OC(c1ccc(Cl)cc1)P(=O)(OC)OC (configuration not stated)	D3 ag 83.7 (no result: B2AR arrestin, D3 antag, IDH1 R132H inh, a7 integrin act)
Cn1c(=O)oc2cc(S(=O)(=O)NC(Cc3ccccc3)C(=O)NCc3ccccc3Cl)ccc21 (configuration not stated)	none (no result: B2AR arrestin, D3 antag, a7 integrin act)
Cc1ccc(N=Cc2cc(Cc3ccccc3Cl)cc([N+](=O)[O-])c2O)c(O)c1	D3 antag -74
C[C@H](NC(=O)[C@H](Cc1ccccc1)n1c(=O)[nH]c2ccccc2c1=O)C(=O)N1CCC(C(=O)O)CC1	D3 ag 36
CCCNC(=O)CCC(NS(=O)(=O)c1ccc(C)cc1)C(=O)NCCC (configuration not stated)	D3 antag -56.2
CCc1ccc(N2CSC3=C(C#N)C(c4cccs4)CC(=O)N3C2)cc1 (configuration not stated)	D3 antag -61
O=C(Nc1nc2ccccc2s1)c1cnccn1	none
COc1ccc(OCC(O)CN2CCc3ccccc3C2)cc1 (configuration not stated)	D3 antag -106.6
Cn1c2c(c3ccccc31)CCN(CCCCN1CCN(c3ccccc3)CC1)C2=O	D3 ag 54 (no result: B2AR arrestin)
Oc1ccc(/C=N/N2CCN(c3ccccn3)CC2)cc1	none
Nc1ccc(N2CCN(c3ncc(C(F)(F)F)cc3Cl)CC2)c(C(F)(F)F)c1	none (no result: B2AR arrestin, D3 antag, a7 integrin act)
Cc1cc(F)ccc1-c1cc(C(=O)NC2CCCCC2)[nH]n1	D3 antag -83 (no result: B2AR arrestin, IDH1 R132H inh, a7 integrin act)
CN(C)S(=O)(=O)c1ccc(Cl)c(NC(=O)CN2CCc3ccccc3C2)c1	D3 ag 74
C=CCN1CCN(C(CC(C)C)c2nnnn2CCOC)CC1 (configuration not stated)	none
Cc1ccc2nc(SCC(=O)c3cc(C)n(C)c3C)[nH]c2c1	none
Cc1c(Cl)c(-c2n[nH]c(=S)n2Cc2ccco2)nn1C	D3 antag -54
c1ccc(-c2ccccc2OCCOCCN2CCc3ccccc3C2)cc1	D3 antag -92.7
COc1ccc(CCC(C)NCCc2ccc(Cl)cc2Cl)cc1 (configuration not stated)	none
CC(C)c1ccc(S(=O)(=O)c2ccc(NN)cc2)cc1	none
O=C(NC1CCN(Cc2ccccc2)CC1)c1[nH]c(C(F)(F)F)nc1-c1ccccc1	D3 antag -85.4! (no result: B2AR arrestin, IDH1 R132H inh, a7 integrin act)
Brc1ccc(C2Nc3cccc4cccc(c34)N2)cc1	D3 antag -63 (no result: B2AR arrestin)
COC(=O)c1sccc1NC(=O)c1cc(-c2cc(C)ccc2C)nc2ccccc12	none
COc1ccc(C)cc1NC(=O)c1ccc(CN2CCc3ccccc3C2)cc1	D3 antag -68.8
Clc1ccc(-c2csc(=Nc3ccccc3)n2Cc2ccc3c(c2)OCO3)cc1	none (no result: B2AR arrestin, D3 antag, a7 integrin act)
CSc1ccc(OC2(C)CCN(Cc3ccc(C(C)C)cc3)C2)cc1 (configuration not stated)	D3 antag -61 (no result: B2AR arrestin, IDH1 R132H inh, a7 integrin act)
Cc1cccc(N2CCN(CC(O)COc3ccccc3Cl)CC2)c1 (configuration not stated)	D3 antag -75
O=C(c1ccc(C(F)(F)F)cc1)N1CCN(c2ccc(N3CCOCC3)nn2)CC1	none
Cn1c2ccccc2c2cc([N+](=O)[O-])ccc21	none
COC(=O)c1sc(N)c(C(=O)OC)c1COC(=O)c1c(C)noc1C	D3 antag -69
CCN(CC)S(=O)(=O)c1ccc2c(c1)nc(CN(C)C(=O)Nc1ccc(F)cc1)n2C	none (no result: B2AR arrestin, D3 antag, a7 integrin act)
O=C(NCc1cccs1)c1ccc2c(c1)sc1nc(-c3ccccc3)cn12	none (no result: B2AR arrestin, D3 antag, a7 integrin act)
c1ccc(-c2ccc3c(c2)c2c4n3CCN=C4CCC2)cc1	none
CCC(=O)C1=C(c2ccc(F)cc2)N(C(=O)CC)n2c(nnc2C2CCCCC2)S1	none (no result: B2AR arrestin, D3 antag, a7 integrin act)
C=C1C(=O)[C@@]23[C@H](O)C[C@@H]4C(C)(C)CC[C@H](O)[C@@]4(C)[C@@H]2CC[C@@H]1[C@H]3O	D3 antag -56.5
Cc1cccc(N2CCN(C(=O)/C=C/c3cccs3)CC2)c1C	D3 ag 43
